Reference: PubChem BioAssay (NCATS)
Inconclusive results are not listed. Activity calls are given as the source filed them. Calls follow the shape of the dose curve; as a rule, active = well fitted inhibition curve with a large enough effect; inconclusive = small, poorly fitted or top-dose-only effect; inactive = flat fitted curve, though single readings scatter.

How the values were obtained:
Experiment in all cases: qHTS profiling for inhibitors of Plasmodium falciparum proliferation (AID 504749); also: nearly all actives have a fitted effect of over 60% in size
Settings in all cases: P. falciparum in erythrocytes, SYBR Green DNA, 72 h; series mostly up to 28.7 µM
[1] = system: CP252
In short: (§1)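 SYBR Green fluorescence of parasite DNA, read after lysis and overnight dark incubation, measured growth over 72 h in erythrocyte culture at 0.3% parasitemia and 2.5% hematocrit. Data normalised to DMSO and 0.29 uM artemisinin, with plate-drift correction.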

[2] = system: CP256
In short: as §1

[3] = system: CP260
In short: as §1

[4] = system: CP262
In short: as §1

[5] = system: CP265
In short: as §1

[6] = system: CP266
In short: as §1

[7] = system: CP268
In short: as §1

[8] = system: CP269
In short: as §1

[9] = system: CP286
In short: as §1

[10] = system: CP291
In short: as §1

[11] = system: CP297
In short: as §1

[12] = system: CP305
In short: as §1

[13] = system: CP315
In short: as §1

[14] = system: CP325
In short: as §1

[15] = system: CP329
In short: as §1

[16] = system: CP335
In short: as §1

[17] = system: DFO2036
In short: as §1

[18] = system: DIV14
In short: as §1

[19] = system: DIV17
In short: as §1

[20] = system: DIV30
In short: as §1

Measured: Potency
Potency is read from the fitted curve at half-maximal effect.

CC(C(=O)O)c1ccc(N2Cc3ccccc3C2=O)cc1 (stereo not given)
inactive: all assays above

CCCCCCC(O)C/C=C/CCCCCCCC(=O)O (stereo not given)
inactive: all assays above

CCCCCCCCCCCCCCCC(=O)OCC(COC(=O)CCCCCCCCCCCCCCC)OC(=O)CCCCCCCCCCCCCCC
inactive: all assays above

C[C@H]1C[C@H]2[C@@H]3CCC4=CC(=O)C=C[C@]4(C)[C@@]3(F)[C@@H](O)C[C@]2(C)[C@@]1(O)C(=O)CO
inactive: all assays above

O=C(O)CN(CCN(CC(=O)O)CC(=O)O)CC(=O)O
inactive: all assays above

Nc1c(N=Nc2ccc(-c3ccc(N=Nc4cc(S(=O)(=O)O)c5ccccc5c4N)cc3)cc2)cc(S(=O)(=O)O)c2ccccc12
inactive: all assays above

COCC(=O)Nc1cc(Sc2ccccc2)ccc1N=C(NC(=O)OC)NC(=O)OC
inactive: all assays above

CC1(C)S[C@@H]2[C@H](NC(=O)[C@@H](NC(=O)N3CCNC3=O)c3ccccc3)C(=O)N2[C@H]1C(=O)O
inactive: all assays above

CC1=CCC(C(C)(C)O)CC1 (stereo not given)
inactive: all assays above

CC(O)CO (stereo not given)
inactive: all assays above

CCCC(=O)O[C@]1(C(=O)CCl)[C@H](C)C[C@@H]2[C@H]3CCC4=CC(=O)C=C[C@]4(C)[C@@]3(F)C(=O)C[C@@]21C
active: [1] 3160 nM | [2] 794 nM | [3] 2820 nM | [4] 1690 nM | [5] 2820 nM | [6] 3380 nM | [7] 4260 nM | [8] 4260 nM | [9] 2820 nM | [10] 4260 nM | [11] 1900 nM | [12] 4260 nM | [13] 3790 nM | [14] 4260 nM | [15] 1900 nM | [16] 1510 nM | [17] 891 nM | [18] 6010 nM | [19] 6750 nM | [20] 4260 nM

CCN(CC)Cc1cc(Nc2ccnc3cc(Cl)ccc23)ccc1O
active: [1] 100 nM | [2] 89.1 nM | [3] 20 nM | [4] 72.1 nM | [5] 20 nM | [6] 102 nM | [7] 51 nM | [8] 45.5 nM | [9] 31.6 nM | [10] 45.5 nM | [11] 90.7 nM | [12] 40.5 nM | [13] 287 nM | [14] 57.3 nM | [15] 90.7 nM | [16] 40.5 nM | [17] 56.2 nM | [18] 80.9 nM | [19] 114 nM | [20] 181 nM

C=CCSSSCC=C
inactive: all assays above

O=S(=O)(O)c1ccc2c(N=Nc3ccc(S(=O)(=O)O)c4ccccc34)c(O)c(S(=O)(=O)O)cc2c1
inactive: all assays above

CC(C)(C)C(=O)OCOC(=O)[C@@H]1N2C(=O)[C@@H](N=CN3CCCCCC3)[C@H]2SC1(C)C
inactive: all assays above

C#CCOc1ccc2c(C)cc(=O)oc2c1
inactive: all assays above

CC(=O)Oc1c(C)cc(OCC(O)CNC(C)C)c(C)c1C (stereo not given)
inactive: all assays above

CCOC(C)=O
inactive: all assays above

CCCCC/C=C\C/C=C\CCCCCCCC(=O)O
inactive: all assays above

CO[C@H](C(=O)[C@@H](O)[C@@H](C)O)C1Cc2cc3cc(O[C@H]4C[C@@H](O[C@H]5C[C@@H](O)[C@H](O)[C@@H](C)O5)[C@@H](O)[C@@H](C)O4)c(C)c(O)c3c(O)c2C(=O)[C@H]1O[C@H]1C[C@@H](O[C@H]2C[C@@H](O[C@H]3C[C@](C)(O)[C@H](O)[C@@H](C)O3)[C@H](O)[C@@H](C)O2)[C@H](O)[C@@H](C)O1 (stereo not given in full)
active: [1] 178 nM | [2] 251 nM | [3] 112 nM | [4] 1690 nM | [5] 282 nM | [6] 1690 nM | [7] 1350 nM | [8] 1350 nM | [9] 89.1 nM | [10] 1200 nM | [11] 2690 nM | [12] 757 nM | [13] 3380 nM | [14] 1690 nM | [15] 1690 nM | [16] 151 nM | [17] 112 nM | [18] 601 nM | [19] 675 nM | [20] 2390 nM

CCC(=O)NCCC1CCc2ccc3c(c21)CCO3 (stereo not given)
inactive: all assays above

Cc1c(C)c2c(c(C)c1O)CC[C@@](C)(CCC[C@@H](C)CCC[C@@H](C)CCCC(C)C)O2
inactive: all assays above

C[C@@H]1CCC2[C@@H](C)[C@@H](O)O[C@@H]3O[C@@]4(C)CC[C@@H]1[C@@]23OO4 (stereo not given in full)
active: [1] 2.5 nM | [2] 2.2 nM | [3] 1.3 nM | [4] 6 nM | [5] 0.9 nM | [6] 7.6 nM | [7] 3.8 nM | [8] 4.8 nM | [9] 2.5 nM | [10] 4.3 nM | [11] 4.8 nM | [12] 3.8 nM | [13] 6.7 nM | [14] 4.8 nM | [15] 6 nM | [16] 2.7 nM | [17] 1.6 nM | [18] 3 nM | [19] 2.7 nM | [20] 2.4 nM
